Sampled rows, rich in hits. Any-hit rate of the full collection: about 19%.
IL-1B inflam inh: inhibitors of inflammasome signaling (IL-1 beta secretion); THP-1 LPS/ATP IL-1B secretion, AlphaLISA, 16 h; hits give low values; activity change, % at 57.5 µM; actives 4.7% (n = 360,000); in the data active = activity change below about -50%; inconclusive = mostly about -30% to -49%
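THP-1 cells pretreated 1 hr with compounds (up to 57.5 uM final), then stimulated with LPS (250 ng/mL final) plus ATP (1.25 mM final); secreted IL-1B measured by AlphaLISA after 16 hr, decreased signal indicating inhibition.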
HT1080 IDH1KD tx: kills HT-1080 cells with IDH1 knockdown; HT-1080 IDH1 knockdown viability, ATP luminescence, 48 h; actives 2% (n = 360,000); Potency, µM (titrated, usually from 46.1 µM), inactives show top-dose activity, negative = toxicity, hits mostly cytotoxic;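 note: potency is the fitted concentration of half-maximal effect; 0% = DMSO wells and -100% = cell-free medium wells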
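In this qHTS, HT-1080 cells depleted of IDH1 are exposed for 48 h at 37 °C to compound titrations. Toxicity is scored from CellTiter-Glo luminescence, with DMSO as full viability and medium alone as none.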
HT1080-NT tox: kills 2HG-producing HT-1080-NT fibrosarcoma cells | AID 686970 | Potency, µM (series often up to 46.1 µM), for the others: at the top dose activity, negative = less viability, usual class: cytotoxic | actives 1.6% (n = 360,000) | HT-1080-NT fibrosarcoma viability, CellTiter-Glo ATP luminescence, 48 h;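 note: NT is the 2HG producing partner of a matched IDH1 knockdown line; potency is the fitted concentration of half-maximal effect; 0% = DMSO-treated cells and -100% = media-only wells without cells; nearly all actives have a fitted effect of over 55% in size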
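HT-1080-NT; 750 cells/well; 5% FBS RPMI; 48 h compound, 37 degrees C; CellTiter-Glo luminescence; curve fitting and curve-class assignment.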
DT40 TDP1 CPT: growth inhibition of DT40 Tdp1-/-;hTDP1 cells with camptothecin (screen for TDP1 inhibitors); chicken DT40 Tdp1-/-;hTDP1 cells + 20 nM CPT, ATP luminescence, 48 h; Potency, µM (series often up to 46.2 µM), inactives show at the highest dose activity change, negative = growth inhibition, most hits filed as inhibitors; actives 12% (n = 420,000); AID 686979; note: potency is the fitted concentration of half-maximal effect; nearly all actives have a fitted effect of over 55% in size
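Chicken DT40 Tdp1-/- cells complemented with human TDP1, 400 cells/well, exposed to compounds plus 20 nM camptothecin for at least 48 h at 37 C; viability read as ATP content by CellTiter-Glo luminescence.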
DT40 TDP1 no CPT: qHTS for Inhibitors of human tyrosyl-DNA phosphodiesterase 1 (TDP1): qHTS in cells in absence of CPT; DT40 Tdp1-/- hTDP1 cells, no CPT, ATP luminescence, 48 h; Potency, µM (doses to about 46.2 µM), for the others: top-dose activity change, negative = growth inhibition, hits mostly inhibitors; actives 15% (n = 420,000); note: potency is the fitted concentration of half-maximal effect; nearly all actives have a fitted effect of over 55% in size
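A cellular qHTS used chicken DT40 cells lacking endogenous Tdp1 but carrying stably transfected human TDP1. Compounds were applied without camptothecin, and cell growth kinetics were judged by ATP-dependent luminescence after ≥48 hr.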
The depositor's hits bear a star; [ ] = dose if it differs, or a comment. Unless noted, calls come from the whole dose curve; as a rule, active = well fitted curve in the direction sought with a large enough effect; inconclusive = small, poorly fitted or top-dose-only effect, or another doubt; inactive = no such curve, though single readings can be large; an effect the other way counts as inactive or inconclusive. Unless noted, % is set by controls: 0 for no effect and ±100 for the full control effect.

Results for CC(=O)C1=C(c2ccc(Cl)c(Cl)c2)N(C(C)=O)n2c(nnc2C2CCCCC2)S1 ?
DT40 TDP1 CPT: inconclusive; DT40 TDP1 no CPT: -27%

Results for CCn1c(=O)n(-c2ccc(F)c(Cl)c2)c(=O)c2sc3ccccc3c21 ?
DT40 TDP1 CPT: 1%; DT40 TDP1 no CPT: -19%

What do the screens show for `CC(=O)Nc1ccc(Nc2nc(C)c([N+](=O)[O-])c(Nc3ccc(NC(C)=O)cc3)n2)cc1`?
IL-1B inflam inh: -5; HT1080 IDH1KD tx: 0%; HT1080-NT tox: 2%; DT40 TDP1 CPT: inconclusive; DT40 TDP1 no CPT: 6.5µM*

What do the screens show for `COc1ccc(/C=C/CN2CCC(C(=O)NC(c3ccc(F)cc3)c3ccc4ccccc4n3)CC2)cc1` (centres undefined)?
IL-1B inflam inh: inconclusive; HT1080 IDH1KD tx: 10µM*; HT1080-NT tox: 16µM*; DT40 TDP1 CPT: 18µM*; DT40 TDP1 no CPT: 21µM*

What do the screens show for `CC(=O)c1ccc(S(=O)(=O)NCCOc2ccccc2)cc1`?
IL-1B inflam inh: -4; HT1080 IDH1KD tx: 5%; HT1080-NT tox: 8%; DT40 TDP1 CPT: -25%; DT40 TDP1 no CPT: inconclusive

Results for CCc1ccc(NC(=O)CSc2nc(=O)n(CCCN3CCOCC3)c3c2CCC3)cc1 ?
IL-1B inflam inh: -3; HT1080 IDH1KD tx: 5%; HT1080-NT tox: -1%; DT40 TDP1 CPT: 7%; DT40 TDP1 no CPT: -15%

How did COCCCNC(=O)c1ccc(Cn2c(=O)c3ccccc3n(Cc3ccccc3C#N)c2=O)cc1 do in these assays?
IL-1B inflam inh: 13; HT1080 IDH1KD tx: inconclusive; HT1080-NT tox: inconclusive; DT40 TDP1 CPT: 16µM*; DT40 TDP1 no CPT: inconclusive

What do the screens show for `CC(CN1CCN(C)CC1)OC(=O)c1ccc(Cl)cc1` (centres undefined)?
IL-1B inflam inh: -84*; HT1080 IDH1KD tx: -22%; HT1080-NT tox: -13%; DT40 TDP1 CPT: -7%; DT40 TDP1 no CPT: -5%

Results for CC(=O)N1c2ccc(S(=O)(=O)NCCC(=O)Nc3ccccc3C)cc2CC1C (centres undefined) ?
IL-1B inflam inh: 17; HT1080 IDH1KD tx: 0%; HT1080-NT tox: 2%; DT40 TDP1 CPT: inconclusive; DT40 TDP1 no CPT: 19%

How did NC(CO)c1csc(Nc2ccc(C(=O)c3ccccc3)cc2)n1 (centres undefined) do in these assays?
IL-1B inflam inh: inconclusive; HT1080 IDH1KD tx: -20%; HT1080-NT tox: inconclusive; DT40 TDP1 CPT: -2%; DT40 TDP1 no CPT: inconclusive

Results for CCOc1ccc(C(=O)NC(=S)Nc2ccccc2N2CCC(C)CC2)cc1[N+](=O)[O-] ?
IL-1B inflam inh: -4; HT1080 IDH1KD tx: 7%; HT1080-NT tox: 10%; DT40 TDP1 CPT: inconclusive; DT40 TDP1 no CPT: 16µM*

Results for COc1ccccc1N(C)S(=O)(=O)c1ccc(C)c(C(=O)N2CCCCCC2)c1 ?
IL-1B inflam inh: -2; HT1080 IDH1KD tx: 2%; HT1080-NT tox: 3%; DT40 TDP1 CPT: 7.3µM*; DT40 TDP1 no CPT: 7.3µM*

What do the screens show for `Cc1ccc(OCC(=O)Oc2c(C)cccc2C)cc1`?
IL-1B inflam inh: 7; HT1080 IDH1KD tx: -2%; HT1080-NT tox: 17%; DT40 TDP1 CPT: -6%; DT40 TDP1 no CPT: -5%

Results for Cn1c(-n2c(-c3ccco3)nc3ccccc3c2=O)nc2ccccc21 ?
IL-1B inflam inh: 11; HT1080 IDH1KD tx: inconclusive; HT1080-NT tox: -22%; DT40 TDP1 CPT: 3.7µM*; DT40 TDP1 no CPT: 5.8µM*

How did O=C(Nc1ccc(F)c(Cl)c1)C1Cc2c(-c3ccccc3Oc3ccccc3)ccnc2O1 (centres undefined) do in these assays?
IL-1B inflam inh: inconclusive; HT1080 IDH1KD tx: 0%; HT1080-NT tox: 13µM*; DT40 TDP1 CPT: inconclusive; DT40 TDP1 no CPT: inconclusive

How did Cc1ccc(C(=O)N2CCN3C(=O)c4ccccc4C23c2ccc(Cl)cc2)cc1 (centres undefined) do in these assays?
IL-1B inflam inh: 0; HT1080 IDH1KD tx: inconclusive; HT1080-NT tox: inconclusive; DT40 TDP1 CPT: 8.2µM*; DT40 TDP1 no CPT: 10µM*

How did CCCn1c(SCC(=O)c2cc(C)n(-c3cc(C)on3)c2C)n[nH]c1=O do in these assays?
IL-1B inflam inh: 13; HT1080 IDH1KD tx: -7%; HT1080-NT tox: -3%; DT40 TDP1 CPT: inconclusive; DT40 TDP1 no CPT: inconclusive

How did O=C(Nc1ccc(S(=O)(=O)N2CCCC2)cc1)C1CCN(S(=O)(=O)c2ccc(F)cc2)CC1 do in these assays?
IL-1B inflam inh: 0; HT1080 IDH1KD tx: -59%; HT1080-NT tox: -16%; DT40 TDP1 CPT: inconclusive; DT40 TDP1 no CPT: 18µM*

How did CC(=O)Nc1nnc(-c2ccc3c(c2)CCCC3)o1 do in these assays?
IL-1B inflam inh: -9; HT1080 IDH1KD tx: -4%; HT1080-NT tox: 3%; DT40 TDP1 CPT: -18%; DT40 TDP1 no CPT: inconclusive

What do the screens show for `N#CC1=C(S)N(c2ccccc2)C(c2cccs2)NC1=O` (centres undefined)?
IL-1B inflam inh: 10; HT1080 IDH1KD tx: inconclusive; HT1080-NT tox: -4%; DT40 TDP1 CPT: inconclusive; DT40 TDP1 no CPT: inconclusive

How did Cc1cccc(OCCn2c(NC(=O)c3ccco3)nc3ccccc32)c1 do in these assays?
IL-1B inflam inh: 13; HT1080 IDH1KD tx: -28%; HT1080-NT tox: -18%; DT40 TDP1 CPT: 26µM*; DT40 TDP1 no CPT: inconclusive

Results for CSc1ccc(CCNC(=O)Cn2ncn3c(cc4ccccc43)c2=O)cc1 ?
DT40 TDP1 CPT: -19%; DT40 TDP1 no CPT: -12%

What do the screens show for `COC(=O)c1ccc(C(=O)OC)c(NC(=O)N2c3ccccc3Sc3ccccc32)c1`?
IL-1B inflam inh: 35; HT1080 IDH1KD tx: -4%; HT1080-NT tox: 4%; DT40 TDP1 CPT: inconclusive; DT40 TDP1 no CPT: inconclusive

Results for Cc1ccc(C(=O)NNC(=O)c2n[nH]c(=O)c3ccccc23)cc1C ?
IL-1B inflam inh: -3; HT1080 IDH1KD tx: 11%; HT1080-NT tox: 21%; DT40 TDP1 CPT: -4%; DT40 TDP1 no CPT: -14%

Results for Cc1nc(SCc2cc(=O)c3cccc(F)c3[nH]2)n[nH]1 ?
DT40 TDP1 CPT: -23%; DT40 TDP1 no CPT: -21%

Assay outcomes deposited in PubChem by National Center for Advancing Translational Sciences (NCATS).
